GPR151 activ – activates the human receptor GPR151; AID 1508602; 650,000 compounds, 1% hits; activation, % at 11.2 µM; PathHunter beta-arrestin GPR151 cells, luminescence; Q8TDV0; in the data active means activation above about 4.9%;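 further: 0% = median of compound wells and 100% = cells with positive control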
TEAD-YAP block – TEAD-YAP interaction inhibition; HEK-TIYL cells, TEAD-Gal4/YAP UAS-luciferase luminescence; inhibition, % at 9.12 µM; 640,000 compounds, 1.4% hits; AID 1259422; in the data active means inhibition above about 32%;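 further: 0% = median of test compound wells and 100% = reference inhibitor wells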
FBW7 activator – human FBW7 E3 ligase activation, primary screen; Q969H0; AlphaScreen FBW7–phospho-cyclin E peptide binding, activator screen; normalized activity (activation), % at 26.1 µM; 650,000 compounds, 0.13% hits; AID 1259310; in the data active means normalized activity above about 1.9%;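 further: purified mutant Fbw7 with reduced substrate affinity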
MITF primary – inhibitors of human MITF. 650,000 compounds, 0.91% hits. AlphaScreen MITF homodimerization, bead proximity signal. O75030. inhibition, % at 2.6 µM. AID 1259374; in the data active means inhibition above about 50%;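 further: 0% = vehicle wells with protein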
Target sequence (O75030 whole entry, looked up): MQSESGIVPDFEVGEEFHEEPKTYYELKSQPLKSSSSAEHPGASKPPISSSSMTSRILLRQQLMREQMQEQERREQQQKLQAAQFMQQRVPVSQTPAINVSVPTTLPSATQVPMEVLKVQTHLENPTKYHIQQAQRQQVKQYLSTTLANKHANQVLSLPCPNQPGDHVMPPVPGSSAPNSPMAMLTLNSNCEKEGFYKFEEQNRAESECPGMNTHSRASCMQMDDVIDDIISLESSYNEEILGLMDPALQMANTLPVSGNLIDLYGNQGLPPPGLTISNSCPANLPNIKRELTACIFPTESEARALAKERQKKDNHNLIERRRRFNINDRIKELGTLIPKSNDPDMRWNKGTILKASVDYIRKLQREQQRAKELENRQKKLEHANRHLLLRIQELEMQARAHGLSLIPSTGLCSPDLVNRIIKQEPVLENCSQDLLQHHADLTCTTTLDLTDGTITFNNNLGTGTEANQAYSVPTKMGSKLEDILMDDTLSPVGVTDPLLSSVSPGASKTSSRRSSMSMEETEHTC
MITF inh conf – confirmation of human MITF inhibitors; AID 1259372; AlphaScreen MITF homodimerization, biotin/His-MITF beads; 4,700 compounds, 16% hits; inhibition, % at 2.6 µM; shares compounds with MITF primary;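 active means inhibition above a cutoff derived from the DMSO control wells, cut at about 28% in these data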;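 further: 0% = MITF dimer wells with DMSO only; inhibitors lower the bead chemiluminescence by keeping MITF from dimerizing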
AlphaScreen intf2 – optically interferes with AlphaScreen signal; shares compounds with MITF primary; LysRS AlphaScreen counterscreen, signal interference, triplicate; inhibition, % at 2.6 µM; 4,700 compounds, 7.6% hits; AID 1259376;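 active means inhibition above a cutoff derived from the DMSO control wells, cut at about 30% in these data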
Active calls of the source: *; · = not tested or not shown. In the library only some 3.5% were active in any assay of this set; here they are far more common.

SMILES | GPR151 activ | TEAD-YAP block | FBW7 activator | MITF primary | MITF inh conf | AlphaScreen intf2
CCc1sc(C(=O)NCc2ccccn2)cc1Br | 2 | -12 | 0 | -5 | · | ·
COc1ccc(CN2CCCC(C(=O)N3CCCCC3)C2)c(OC)c1OC (stereo not drawn) | 0 | 8 | 0 | 75* | -14 | -11
COc1cccc(Nc2cc(C)nc3ccc(OC)cc23)c1 | 1 | 8 | 0 | 29 | · | ·
CCC(=O)N1CCc2nc3ccccn3c(=O)c2C1 | -1 | -5 | 0 | -5 | · | ·
O=S(=O)(c1ccc2ccccc2c1)N1CCN(Cc2ccccc2F)CC1 | 0 | 1 | 0 | 54* | 11 | 16
CC(O)CNc1nc2c(c(=O)n(Cc3ccccc3F)c(=O)n2C)n1C (stereo not drawn) | 0 | 0 | 0 | 61* | 6 | 11
Cc1nc2sccn2c1C(=O)Nc1ccc(Cl)c(Cl)c1 | -1 | 10 | 1 | 13 | · | ·
CCC(=O)N1CCc2cc(Br)cc(S(=O)(=O)NC(C)(C)C)c21 | 0 | -2 | 0 | -5 | · | ·
CCOc1ccc(CN2CCN(Cc3cccc([N+](=O)[O-])c3)CC2)cc1 | 1 | 13 | 0 | 60* | 14 | 21
OCCN(Cc1ccccc1)Cc1cccc(F)c1 | 0 | -18 | 1 | 57* | 9 | 9
O=C(c1coc(=O)c2ccccc12)N1CCN(c2ccccn2)CC1 | 0 | 4 | 0 | 10 | · | ·
CC(C)CN(CCCNC(=O)C1CC(=O)N(C2CCCC2)C1)CC(C)C (stereo not drawn) | 0 | 0 | 0 | 10 | · | ·
Cn1c(=N)c(C(=O)NCC2CCCO2)cc2c(=O)n3ccccc3nc21 (stereo not drawn) | -2 | -5 | 0 | 8 | · | ·
Cc1ccc(S(=O)(=O)N2CCN(Cc3ccccc3Br)CC2)cc1 | -2 | 6 | 0 | 61* | 13 | 15
CC1(C)CC(=O)C2=C(C1)N(c1ccc(Br)cc1)C(N)=C(C#N)C2c1ccc(C(C)(C)C)s1 (stereo not drawn) | -2 | -5 | 0 | 52* | 16 | 0
CCCCN(C)C(=O)CSc1nc(O)c(CC(C)C)c(=O)[nH]1 | 1 | 12 | 1 | 21 | · | ·
Cn1cc(/C=C/c2nc(N)nc(-c3ccccc3O)n2)c2ccccc21 | 0 | -8 | 0 | -11 | · | ·
O=C(Nc1nnc(-c2ccco2)o1)c1ccc([N+](=O)[O-])o1 | -1 | 15 | 0 | 55* | 8 | 15
O=C(Cc1cccs1)NCCCN1CCOCC1 | 0 | -4 | 0 | 102* | 16 | 14
COc1ccc(S(=O)(=O)N2CCN(Cc3cccc(C)c3)CC2)cc1 | -1 | 0 | 0 | 7 | · | ·
CCOc1ccc(CN2CCN(Cc3ccc(OC)cc3)CC2)cc1 | 3 | 4 | 0 | 58* | 20 | 16
CN(C)CCN(C)Cc1ccccc1F | 1 | -2 | 0 | 53* | -2 | -2
CCCOc1ccc(NC(=O)CC2C(=O)N(c3ccc(F)cc3)C(=S)N2CCCN2CCN(CC)CC2)cc1 (stereo not drawn) | -1 | -1 | 0 | 8 | · | ·
O=C(Nc1nc(-c2ccc(Br)cc2)cs1)c1ncn[nH]1 | 1 | -13 | -1 | 63* | 44* | 78*
CC1(C)C=C2C(=C(O)CC(c3cc4c(cc3[N+](=O)[O-])OCO4)C2(C#N)C#N)C(=O)C1 (stereo not drawn) | 0 | 5 | 0 | -3 | · | ·
SMILES | GPR151 activ | TEAD-YAP block | FBW7 activator | MITF primary | MITF inh conf | AlphaScreen intf2
CCCCNCCOCCOc1ccc(Br)cc1C | 1 | 0 | 0 | 72* | 2 | 8
Cc1cc(OCCOCCN2CCOCC2)cc(C(C)C)c1 | -3 | 2 | 1 | 65* | 11 | 11
CCOC(c1ccccc1)c1ccc2c(c1)CN(C(=O)Cc1c(C)noc1C)CCO2 (stereo not drawn) | -1 | -4 | 0 | 75* | -5 | -4
CCOc1cccc(C2CC(c3cccc(OC)c3)=NC(c3ccccc3F)N2)c1O (stereo not drawn) | 0 | -10 | 1 | -4 | · | ·
CN(C(=O)c1cc(-c2ccccc2)nc2ccccc12)C1(C(=O)NC(c2ccccc2)c2ccccc2)CCCCC1 | -1 | -8 | 0 | -13 | · | ·
Fc1ccccc1C1C=C(c2ccc(Br)cc2)Nc2nc3ccccc3n21 (stereo not drawn) | 0 | -86 | 0 | -4 | · | ·
OC(CNc1ccccc1)CN1c2ccccc2Sc2ccccc21 (stereo not drawn) | 0 | 0 | 1 | 9 | · | ·
COc1ccc(OC)c(NC(=O)c2ccc(C)cc2)c1 | 0 | -9 | 0 | -2 | · | ·
Cc1nn(C(=O)c2nn(C)cc2I)c(C)c1Cl | 2 | 0 | 2 | 54* | 2 | -1
CC(C)OCCCNCc1cc2ccccc2nc1Cl | -1 | 6 | 0 | 56* | 12 | 7
c1cncc(CN2CCN(Cc3cccnc3)CC2)c1 | 0 | 9 | 0 | 60* | 3 | -1
COc1cc(C2C3=C(CCCC3=O)Nc3ccc4nc(C)ccc4c32)ccc1OC(C)=O (stereo not drawn) | 0 | -3 | 0 | -12 | · | ·
CCCNS(=O)(=O)c1ccc(F)c(C(=O)Nc2ccc(OCC)cc2)c1 | 0 | 6 | 0 | -3 | · | ·
CCC(=O)NC(c1nnc2n1CCN(Cc1ccc(OC)c(C)c1)CC2)C(C)C (stereo not drawn) | 0 | 1 | 0 | -4 | · | ·
COC(=O)C(N)CSC1CCCCO1 (stereo not drawn) | -1 | 0 | 0 | 56* | 9 | 18
CC(C)(C)NC(=O)Cn1nnc(-c2ccc(NC(=O)C34CC5CC(CC(C5)C3)C4)cc2)n1 | 1 | 1 | 0 | -12 | · | ·
NC(=O)c1ccc(NC(=O)c2ccc3ccccc3c2)cc1 | 1 | -77 | 1 | 23 | · | ·
Cc1c(C(=O)Nc2c(F)cccc2F)sc2ncn(CC(=O)N3CCC(C)CC3)c(=O)c12 | 0 | 6 | 0 | 3 | · | ·
O=C(NCC1CCCN(Cc2ccc(OCc3ccccc3)cc2)C1)c1cccnc1 (stereo not drawn) | -1 | 9 | 0 | 51* | 0 | 14
COc1cccc(C(=O)N2CCN(Cc3ccccn3)CC2)c1 | -1 | -8 | 0 | 92* | -11 | 1
COc1cc(OC)cc(C(=O)N2CCN(Cc3cccc(Cl)c3)CC2)c1 | 0 | -4 | 0 | 52* | 12 | 20
C=CCOc1ccc(NC(=O)C2CC(=O)N(C(C)C)C2)cc1 (stereo not drawn) | 0 | 1 | 0 | 4 | · | ·
COC(=O)c1ccccc1OCCCOc1cccc2cccnc12 | 0 | -37 | 0 | 68* | 4 | 17
COc1ccccc1OCC(=O)Nc1ncc(Cc2ccc(Br)cc2)s1 | 3 | 4 | 1 | 11 | · | ·
COc1ccc2nc(C)cc(Nc3ccccc3OC)c2c1 | -1 | 17 | 1 | 19 | · | ·
O=C(CNCCCN1CCOCC1)Nc1ccccc1N1CCCCCC1 | 1 | 1 | 0 | 71* | 5 | 16
CC1C(=O)N2CCCc3cc(S(=O)(=O)Nc4ccccc4Cl)cc1c32 (stereo not drawn) | 0 | -4 | 0 | -2 | · | ·
CC1=CC(C)(C)N(C(=O)CNCCN2CCOCC2)c2cc(C)ccc21 | 0 | 5 | 0 | 59* | 9 | 23
Cc1ccc(-c2noc(C3CCN(S(=O)(=O)c4ccccc4)CC3)n2)cc1 | 0 | 0 | 0 | -26 | · | ·

Screening results (PubChem BioAssay)
